Measured values from the supplement of paper PMC10981050.
“And” between values parts separate entries of the source, which are not always exact repeats. Equal entries are not always repeated. Structures can show the parent of a compound that is named as a salt.

Tests used:
Experiment in all cases: cell viability relative to vehicle control; higher = less cytotoxic
Conditions in all cases: 10 µM
K562 = system: K562
Outline: (§1)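 Each screen used CRISPR-edited mutant and wild-type clones from four leukaemia lines. Compounds were acoustically dispensed at a single 10 µM dose, and CellTiter-Glo luminescence was read after 48 h with the supernatant first removed. Viability was analysed in Genedata Screener and given as percent of the on-plate vehicle control.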

MARIMO = system: MARIMO
Outline: as §1

MOLM14 = system: MOLM14
Outline: as §1

OCI-AML2 = system: OCI-AML2
Outline: as §1

| SMILES | cell viability (K562; SRSF2 genotype: SRSF2 P95H/wt) | cell viability (K562; SRSF2 genotype: SRSF2 wt/wt) [%] | cell viability (MARIMO; SRSF2 genotype: SRSF2 P95H/wt) [%] | cell viability (MARIMO; SRSF2 genotype: SRSF2 wt/wt) [%] | cell viability (MOLM14; SRSF2 genotype: SRSF2 P95H/wt) [%] | cell viability (MOLM14; SRSF2 genotype: SRSF2 wt/wt) [%] | cell viability (OCI-AML2; SRSF2 genotype: P95H/wt) [%] | cell viability (OCI-AML2; SRSF2 genotype: wt/wt) [%] |
| --- | --- | --- | --- | --- | --- | --- | --- | --- |
| CCC[C@@H]1C[C@@H](C(=O)N[C@@H]([C@H]2O[C@H](SC)[C@H](O)[C@@H](O)[C@H]2O)[C@H](C)Cl)N(C)C1 [Clindamycin] | 96.3% and 99.1% | 103 | 104 | 106 | 95.3 | 99.8 | 113 | 98.9 |
| C=CC(=O)Nc1cccc(Oc2nc(Nc3ccc(N4CCN(C)CC4)cc3)nc3ccsc23)c1 | 16.7% and 14.4% | 49.6 | 31.2 | 43.4 | 0.27 | 0.47 | 0.27 | 0.68 |
| CO[C@@H]1[C@@H](O[C@@H]2O[C@H](C)[C@@H](O[C@H]3C[C@@](C)(O)[C@@H](O)[C@H](C)O3)[C@H](N(C)C)[C@H]2O)[C@@H](CC=O)C[C@@H](C)[C@@H](O[C@H]2CC[C@H](N(C)C)[C@@H](C)O2)/C=C/C=C/C[C@@H](C)OC(=O)C[C@H]1OC(C)=O [Acetylspiramycin (ASPM)] | 87.2% and 93.6% | 89.4 | 91.4 | 90.3 | 84.4 | 90.9 | 83.1 | 76.8 |
| CC(C)(c1ccc(OCC(O)CO)cc1)c1ccc(OCC(O)CCl)cc1 (centres undefined) | 82.3% and 81.7% | 85.8 | 83.5 | 104 | 86 | 90.9 | 84.8 | 86.5 |
| CCOC(=O)[C@H](CCc1ccccc1)N[C@@H](C)C(=O)N(CC(=O)O)C1Cc2ccccc2C1 [Delapril Hydrochloride] | 100% and 97.5% | 95.8 | 91 | 100 | 86.3 | 90.7 | 94 | 91.6 |
| COc1ccc2cc3[n+](cc2c1OC)CCc1cc2c(cc1-3)OCO2 [Berberine chloride] | 66.5% and 69.6% | 65.3 | 67.2 | 66.7 | 70.4 | 81.3 | 48.9 | 53.8 |
| COc1cc2c(cc1OC)[C@@H](Cc1ccc(Oc3cc(C[C@@H]4c5cc(OC)c(OC)cc5CCN4C)ccc3O)cc1)N(C)CC2 [Dauricine] | 38% and 41.8% | 18.5 | 2.46 | 15.1 | 1.5 | 1.07 | 5.34 | 4.94 |
| CCOc1nc2cccc(C(=O)OCc3oc(=O)oc3C)c2n1Cc1ccc(-c2ccccc2-c2noc(=O)[nH]2)cc1 [Azilsartan Medoxomil (TAK-491)] | 97.7% | 95.6 | 101 | 108 | 105 | 102 | 102 | 103 |
